{"source": "PubChem BioAssay (NCI)", "note": "The panel holds about 83,000 compounds, 20% with a hit somewhere; the sample as a whole holds those more often.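 Assay: single dose, 48 h. Readout: percent growth (0 = no net growth; negative = cell death). Active: <10.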 Activity calls are given as the source filed them.", "data": [{"test_system": "UACC-257 melanoma", "experiment": "NCI-60 one-dose screen, 48 h (100 = growth as untreated, 0 = no growth, -100 = all killed)", "settings": "10 µM", "values": [{"smiles": "O=C1c2ccccc2CCC1(Br)Br", "growth": "63% (inactive)"}, {"smiles": "O=C(CNS(=O)(=O)Cc1ccccc1)NNc1ccccc1", "growth": "84.5% (inactive)"}, {"smiles": "COc1ccc(N)c2c1C(=O)c1ccccc1C2=O", "growth": "106% (inactive)"}, {"smiles": "Cc1cc(C)c(N2C(=O)CC(Sc3ccccc3N)C2=O)c(C)c1", "note": "(stereo not given)", "growth": "60.4% (inactive)"}, {"smiles": "CCC(=O)Oc1ccc(/C=N/NC(N)=S)nc1", "growth": "68.1% (inactive)"}, {"smiles": "ClCCn1c(CCl)nc2ccc(Cl)cc21", "growth": "70.3% (inactive)"}, {"smiles": "Cc1cc(Cl)ccc1NC(=O)/C(Cl)=C1/Sc2ccccc2NC1=O", "growth": "103% (inactive)"}, {"smiles": "CCOC(=O)[C@]1(Br)CC[C@@]1(Br)C(=O)OCC", "growth": "80.8% (inactive)"}, {"smiles": "COc1ccc2c(c1)[nH]c1c(/C=C/c3ccccc3)nccc12", "growth": "71.8% (inactive)"}, {"smiles": "N#C/C(=C/N1C(=O)/C(=C/c2ccc([N+](=O)[O-])cc2)SC1=S)c1nc2ccccc2s1", "growth": "96.5% (inactive)"}, {"smiles": "NCc1c(O)ccc2ccccc12", "growth": "95.6% (inactive)"}, {"smiles": "O=C1c2cccc3cc([N+](=O)[O-])cc(c23)C(=O)N1CCN1CCCC1", "growth": "3.14% (active)"}, {"smiles": "Cc1cc(O)c2c(c1O)C(=O)C13C(=C2O)C(=O)C2C(O)C1C1C(O)C3C(=O)C3=C(O)c4c(O)cc(C)c(O)c4C(=O)C321", "note": "(stereo not given)", "growth": "8.71% (active)"}, {"smiles": "CC1CCC2(C(=O)O)CCC3(C)C(=CCC4C5(C)CC(O)C(O)C(C)(CO)C5C(O)CC43C)C2C1C", "note": "(stereo not given)", "growth": "93.7% (inactive)"}, {"smiles": "COc1ccc2oc(-c3ccc(Cl)cc3)c(N3CCN(C)CC3)c2c1", "growth": "22% (inactive)"}, {"smiles": "Cc1cc(N=C2C=CC(=[N+](C)C)C=C2)c(N)cc1N", "growth": "103% (inactive)"}, {"smiles": "O=[N+]([O-])c1cc(S(=O)(=O)Nc2ccccc2)ccc1Cl", "growth": "88% (inactive)"}, {"smiles": "O=c1[nH]cc(/C=N\\Nc2ccccc2)c(=O)[nH]1", "growth": "78.4% (inactive)"}, {"smiles": "O=C(NC(=S)Nc1ccccn1)c1ccccc1", "growth": "110% (inactive)"}]}, {"test_system": "M14 melanoma", "experiment": "NCI-60 one-dose screen, 48 h (100 = growth as untreated, 0 = no growth, -100 = all killed)", "settings": "10 µM unless noted", "values": [{"smiles": "O=C1c2ccccc2CCC1(Br)Br", "growth": "5.66% (active)"}, {"smiles": "O=C(CNS(=O)(=O)Cc1ccccc1)NNc1ccccc1", "growth": "31.1% (inactive)"}, {"smiles": "COc1ccc(N)c2c1C(=O)c1ccccc1C2=O", "growth": "117% (inactive)"}, {"smiles": "COc1cc(N)ccc1Nc1c2ccccc2nc2ccccc12", "growth": "94.1% (inactive)"}, {"smiles": "Cc1cc(C)c(N2C(=O)CC(Sc3ccccc3N)C2=O)c(C)c1", "note": "(stereo not given)", "growth": "60.3% (inactive)"}, {"smiles": "CCC(=O)Oc1ccc(/C=N/NC(N)=S)nc1", "growth": "9.1% (active)"}, {"smiles": "ClCCn1c(CCl)nc2ccc(Cl)cc21", "growth": "-83.3% (active)"}, {"smiles": "Cc1cc(Cl)ccc1NC(=O)/C(Cl)=C1/Sc2ccccc2NC1=O", "growth": "83.8% (inactive)"}, {"smiles": "CCOC(=O)[C@]1(Br)CC[C@@]1(Br)C(=O)OCC", "growth": "86.6% (inactive)"}, {"smiles": "COc1ccc2c(c1)[nH]c1c(/C=C/c3ccccc3)nccc12", "growth": "71.4% (inactive)"}, {"smiles": "N#C/C(=C/N1C(=O)/C(=C/c2ccc([N+](=O)[O-])cc2)SC1=S)c1nc2ccccc2s1", "growth": "94.6% (inactive)"}, {"smiles": "CN(C)CCNc1cccc2sc3ccc(O)cc3c(=O)c12", "growth": "53.8% (inactive)"}, {"smiles": "NCc1c(O)ccc2ccccc12", "growth": "90.8% (inactive)"}, {"smiles": "O=C1c2cccc3cc([N+](=O)[O-])cc(c23)C(=O)N1CCN1CCCC1", "growth": "0.262% (active)"}, {"smiles": "CC1CCC2(C(=O)O)CCC3(C)C(=CCC4C5(C)CC(O)C(O)C(C)(CO)C5C(O)CC43C)C2C1C", "note": "(stereo not given)", "growth": "53.9% (inactive)"}, {"smiles": "COc1ccc2oc(-c3ccc(Cl)cc3)c(N3CCN(C)CC3)c2c1", "growth": "-66% (active)"}, {"smiles": "Cc1cc(N=C2C=CC(=[N+](C)C)C=C2)c(N)cc1N", "growth": "107% (inactive)"}, {"smiles": "O=[N+]([O-])c1cc(S(=O)(=O)Nc2ccccc2)ccc1Cl", "growth": "88.7% (inactive)"}, {"smiles": "O=c1[nH]cc(/C=N\\Nc2ccccc2)c(=O)[nH]1", "growth": "50.8% (inactive)"}, {"smiles": "O=C(NC(=S)Nc1ccccn1)c1ccccc1", "growth": "91.9% (inactive)"}]}, {"test_system": "HCT-15 colon", "experiment": "NCI-60 one-dose screen, 48 h (100 = growth as untreated, 0 = no growth, -100 = all killed)", "settings": "10 µM", "values": [{"smiles": "O=C1c2ccccc2CCC1(Br)Br", "growth": "-57% (active)"}, {"smiles": "O=C(CNS(=O)(=O)Cc1ccccc1)NNc1ccccc1", "growth": "27.8% (inactive)"}, {"smiles": "COc1ccc(N)c2c1C(=O)c1ccccc1C2=O", "growth": "87.1% (inactive)"}, {"smiles": "COc1cc(N)ccc1Nc1c2ccccc2nc2ccccc12", "growth": "-10.1% (active)"}, {"smiles": "Cc1cc(C)c(N2C(=O)CC(Sc3ccccc3N)C2=O)c(C)c1", "note": "(stereo not given)", "growth": "58% (inactive)"}, {"smiles": "CCC(=O)Oc1ccc(/C=N/NC(N)=S)nc1", "growth": "65% (inactive)"}, {"smiles": "ClCCn1c(CCl)nc2ccc(Cl)cc21", "growth": "-31.5% (active)"}, {"smiles": "Cc1cc(Cl)ccc1NC(=O)/C(Cl)=C1/Sc2ccccc2NC1=O", "growth": "88.2% (inactive)"}, {"smiles": "CCOC(=O)[C@]1(Br)CC[C@@]1(Br)C(=O)OCC", "growth": "89.2% (inactive)"}, {"smiles": "COc1ccc2c(c1)[nH]c1c(/C=C/c3ccccc3)nccc12", "growth": "43.9% (inactive)"}, {"smiles": "N#C/C(=C/N1C(=O)/C(=C/c2ccc([N+](=O)[O-])cc2)SC1=S)c1nc2ccccc2s1", "growth": "95.6% (inactive)"}, {"smiles": "CN(C)CCNc1cccc2sc3ccc(O)cc3c(=O)c12", "growth": "26.9% (inactive)"}, {"smiles": "NCc1c(O)ccc2ccccc12", "growth": "98.2% (inactive)"}, {"smiles": "O=C1c2cccc3cc([N+](=O)[O-])cc(c23)C(=O)N1CCN1CCCC1", "growth": "-7.27% (active)"}, {"smiles": "Cc1cc(O)c2c(c1O)C(=O)C13C(=C2O)C(=O)C2C(O)C1C1C(O)C3C(=O)C3=C(O)c4c(O)cc(C)c(O)c4C(=O)C321", "note": "(stereo not given)", "growth": "16.4% (inactive)"}, {"smiles": "CC1CCC2(C(=O)O)CCC3(C)C(=CCC4C5(C)CC(O)C(O)C(C)(CO)C5C(O)CC43C)C2C1C", "note": "(stereo not given)", "growth": "112% (inactive)"}, {"smiles": "COc1ccc2oc(-c3ccc(Cl)cc3)c(N3CCN(C)CC3)c2c1", "growth": "28.9% (inactive)"}, {"smiles": "Cc1cc(N=C2C=CC(=[N+](C)C)C=C2)c(N)cc1N", "growth": "109% (inactive)"}, {"smiles": "O=[N+]([O-])c1cc(S(=O)(=O)Nc2ccccc2)ccc1Cl", "growth": "96.5% (inactive)"}, {"smiles": "O=c1[nH]cc(/C=N\\Nc2ccccc2)c(=O)[nH]1", "growth": "41.1% (inactive)"}, {"smiles": "O=C(NC(=S)Nc1ccccn1)c1ccccc1", "growth": "100% (inactive)"}]}]}
